The record followed here is PubChem BioAssay (EPA / NIEHS).

“And” between values parts separate entries of the source, which are not always exact repeats. Equal entries are not always repeated. A structure can be active in one record and inactive in another. The source made the active and inactive calls. How the source made its calls: active means hit-call score of the fitted dose curve at least 0.9, where 1 is the maximum; inactive means score below 0.9.

Read-out in assay [1]: Interleukin-8 (IL8), CXCL8 (gene 3576)
Kind of assay: BSK_CASM3C_IL8: BioMAP Diversity Plus: CASM3C Assay for Interleukin-8 (IL8) Biomarker Activity (AID 2283042).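 Further: IL-8 protein level quantified by ELISA.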 The conditions noted are these: primary human coronary artery smooth muscle cells; actives raise or lower the signal.

Read-out in assay [2]: Human Leukocyte Antigen - DR isotype (HLADR), HLA-DRA (gene 3122)
Kind of assay: BSK_CASM3C_HLADR: BioMAP Diversity Plus: CASM3C Assay for Human Leukocyte Antigen - DR isotype (HLADR) Biomarker Activity (AID 2283043).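 Further: cell-surface HLA-DR protein level quantified by ELISA.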 The conditions noted are these: primary human coronary artery smooth muscle cells; actives raise or lower the signal.

Read-out in assay [3]: Macrophage colony-stimulating factor (MCSF), CSF1 (gene 1435)
Kind of assay: BSK_CASM3C_MCSF: BioMAP Diversity Plus: CASM3C Assay for Macrophage colony-stimulating factor (MCSF) Biomarker Activity (AID 2283044).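 Further: M-CSF protein amount quantified by ELISA after 24 h exposure.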 The following applies: primary human coronary artery smooth muscle cells; actives raise or lower the signal.

Read-out in assay [4]: Low-density lipoprotein receptor (LDLR), LDLR (gene 3949)
Briefly: BSK_CASM3C_LDLR: BioMAP Diversity Plus: CASM3C Assay for Low-density lipoprotein receptor (LDLR) Biomarker Activity (AID 2283045).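 Further: LDLR protein level on the cell surface quantified by ELISA.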 The conditions noted are these: primary human coronary artery smooth muscle cells; actives raise or lower the signal.

Read-out in assay [5]: Monocyte Chemoattractant Protein-1 (MCP1), CCL2 (gene 6347)
Briefly: BSK_CASM3C_MCP1: BioMAP Diversity Plus: CASM3C Assay for Monocyte Chemoattractant Protein-1 (MCP1) Biomarker Activity (AID 2283046).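 Further: MCP-1 level quantified by ELISA 24 h after dosing.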 The following applies: primary human coronary artery smooth muscle cells; actives raise or lower the signal.

The nature of assay [6]: BSK_CASM3C_Proliferation: Cell Proliferation Assessment in the BioMAP Diversity Plus: CASM3C Assay (AID 2283047).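 Further: sulforhodamine B total protein stain as relative cell number at 560 nm; sub-confluent cells exposed 48 h before staining; fitted both ways against DMSO so gain or loss of cell number.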 The conditions noted are these: primary human coronary artery smooth muscle cells.
Read-out in assay [7]: Monokine induced gamma interferon (MIG), CXCL9 (gene 4283)
Kind of assay: BSK_CASM3C_MIG: BioMAP Diversity Plus: CASM3C Assay for Monokine induced gamma interferon (MIG) Biomarker Activity (AID 2283048).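 Further: MIG protein level measured by ELISA.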 The following applies: primary human coronary artery smooth muscle cells; actives raise or lower the signal.

Read-out in assay [8]: serum amyloid A (SAA), SAA1 (gene 6288)
Briefly: BSK_CASM3C_SAA: BioMAP Diversity Plus: CASM3C Assay for serum amyloid A (SAA) Biomarker Activity (AID 2283049).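 Further: SAA protein level quantified by ELISA.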 The conditions noted are these: primary human coronary artery smooth muscle cells; actives raise or lower the signal.

A short description of assay [9]: BSK_CASM3C_SRB: Viability Assessment in the BioMAP Diversity Plus: CASM3C Assay (AID 2283050).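 Further: total protein by SRB staining as cytotoxicity measure in parallel cultures; cells exposed to compound for 24 h.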 The following applies: primary human coronary artery smooth muscle cells.
Read-out in assay [10]: Thrombomodulin, THBD (gene 7056)
Kind of assay: BSK_CASM3C_Thrombomodulin: BioMAP Diversity Plus: CASM3C Assay for Thrombomodulin Biomarker Activity (AID 2283051).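 Further: thrombomodulin protein level measured by ELISA 24 h after dosing.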 The following applies: primary human coronary artery smooth muscle cells; actives raise or lower the signal.

Take `C=C(C)C(=O)OCCC(F)(F)C(F)(F)C(F)(F)C(F)(F)C(F)(F)C(F)(F)C(F)(F)C(F)(F)F`: the result in assay [1], in [2], in [3], in assay [4], in assay [5] and in assay [6] was inactive. Also, the result in assay [7], in assay [8], in assay [9] and in assay [10] was inactive.

Take `CC(=O)CCC=C(C)CCC=C(C)C`: the result in [1], in assay [2], in [3], in assay [4], in assay [5] and in assay [7] was inactive. The outcome in [8], in [9] and in assay [10] was inactive. For the same compound, in assay [6], the AC50 (as a rule, the concentration giving half of the maximal activity seen) is 0.197 µM (active).

As to `c1ccc(Sc2ccccc2)cc1`, the outcome in assay [1], in assay [4], in [5], in assay [6], in assay [7] and in assay [10] was inactive. For the same compound, the AC50 in [2] is 20 µM (active); in assay [3], 14.9 µM (active); in assay [8] it was 20 µM (active); in assay [9], 29.8 µM (active).

For `CCCCCCCCCCCCS`, the outcome in assay [1], in assay [3], in assay [4], in [7], in [8] and in assay [10] was inactive. The AC50 was 33.8 µM (active) in [2], 3.97 µM (active) in assay [5], 24.4 µM (active) in [6] and 28.5 µM (active) in [9].

With `CC(=O)c1ccc(C)cc1`, the outcome in [1], in assay [2], in assay [3], in [4], in assay [5] and in assay [6] was inactive. The outcome in assay [7], in [8], in [9] and in [10] was inactive.

With `CCCCCCCC1CCCC1=O` (stereo unspecified), the outcome in assay [1] and in [10] was inactive. The AC50 in assay [2] was 35.2 µM (active); in [3] it was 31.9 µM (active); in assay [4] it was 30.5 µM (active); in assay [5] it was 34.3 µM (active); in assay [6], 31.2 µM (active); in assay [7], 31.8 µM (active). The AC50 was 36.2 µM (active) in assay [8] and 36.6 µM (active) in assay [9].

Take `CC(C)CCCC(C)(C)O`: the result in assay [1], in assay [2], in [3], in assay [4], in [5] and in [6] was inactive. Besides, the outcome in [7], in assay [8], in assay [9] and in assay [10] was inactive.

As to `O=C(O)C(F)(F)C(F)(F)C(F)(F)C(F)(F)C(F)(F)C(F)(F)C(F)(F)C(F)F`, the outcome in [1], in assay [2], in assay [3], in assay [4], in [5] and in assay [6] was inactive. Moreover, the result in assay [7], in [8], in assay [9] and in [10] was inactive.

For `O=S(=O)(O)C(F)(F)C(F)(F)OC(F)(F)C(F)(F)F`, the result in [1], in [2], in assay [3], in [4], in assay [5] and in assay [6] was inactive. Besides, the result in [7], in assay [9] and in assay [10] was inactive. Also, the AC50 in assay [8] was 44.9 µM (active) and 20 µM (active).

In the case of `C=C1CC/C=C(\C)CC[C@@H]2[C@@H]1CC2(C)C`, the result in assay [1], in assay [2], in assay [3], in [4], in assay [5] and in assay [6] was inactive. Further, the result in [7], in [8] and in [10] was inactive. For the same compound, in [9], the AC50 is 33.2 µM (active).

`CC(C)(C)c1cccc(O)c1`: the result in assay [1], in assay [2], in [3], in assay [4], in assay [5] and in [6] was inactive. The result in assay [7], in [8], in assay [9] and in [10] was inactive.

As for `CC(C)(CO)CO`, the result in assay [1], in assay [2], in [3], in [4], in [5] and in [6] was inactive. Further, the outcome in assay [7], in assay [8], in assay [9] and in assay [10] was inactive.

As to `CC1(C)[C@H](C=C(Cl)Cl)[C@H]1C(=O)OCc1cccc(Oc2ccccc2)c1`, the result in assay [1], in assay [2], in assay [3], in assay [4], in [5] and in [6] was inactive. Moreover, the outcome in assay [7], in assay [8], in assay [9] and in [10] was inactive.

`CCC(=O)OCC=Cc1ccccc1`: the outcome in assay [1], in assay [2], in assay [3], in assay [4], in [5] and in assay [6] was inactive. In addition, the result in assay [7], in assay [8], in assay [9] and in [10] was inactive.

As for `c1ccc(OCCOc2ccccc2)cc1`, the outcome in assay [1], in assay [2], in [3], in [4], in assay [5] and in [6] was inactive. For the same compound, the outcome in [7], in assay [8], in [9] and in assay [10] was inactive.

Take `CCOC(=O)CCCCCCCCC(=O)OCC`: the outcome in assay [1], in assay [2], in assay [3], in [4], in assay [5] and in [6] was inactive. In addition, the outcome in [7], in assay [8], in [9] and in [10] was inactive.

For the compound `CC1=CC(C)C(C=O)C(C)C1` (stereo unspecified) (tested in a mixture with another compound), the outcome in assay [1], in [2], in assay [3], in assay [4], in assay [5] and in assay [6] was inactive. Also, the outcome in assay [7], in assay [8], in assay [9] and in assay [10] was inactive.

On to `CC(=O)OCC=C(C)CCC=C(C)CCC=C(C)C`, for which the result in assay [1], in assay [2], in assay [3], in assay [4], in assay [5] and in assay [6] was inactive. Besides, the outcome in [7], in assay [8], in assay [9] and in assay [10] was inactive.

As for `C[C@]12CC[C@@H]3c4ccc(O)cc4CC[C@H]3[C@@H]1CC[C@@H]2O`, the result in assay [1], in assay [2], in [4], in assay [5], in [8] and in assay [9] was inactive. In addition, the outcome in assay [10] was inactive. Also, the AC50 in assay [3] is 3.24 µM (active); in assay [6], 13.4 µM (active); in assay [7], 12.2 µM (active).

Turning to `CCCO[Si](OCCC)(OCCC)OCCC`, the result in assay [1], in assay [2], in [3], in assay [4], in [5] and in [6] was inactive. Moreover, the outcome in [7], in assay [8], in assay [9] and in assay [10] was inactive.

On to `COc1ccccc1NC(=O)CC(C)=O`, for which the result in assay [1], in assay [2], in [3], in assay [4], in assay [5] and in assay [6] was inactive. The outcome in assay [7], in [8], in assay [9] and in assay [10] was inactive.

As to `O=C(O)C(F)(F)OC(F)(F)C(F)(F)OC(F)(F)C(F)(F)C(F)(F)C(F)(F)F`, the outcome in assay [1], in [2], in assay [3], in assay [4], in [5] and in assay [6] was inactive. In addition, the result in assay [7], in assay [8], in assay [9] and in [10] was inactive. Also, the concentration at half-maximal activity (AC50) in assay [5] is 48 µM (active).
